Test results taken from PubChem BioAssay (NCATS).
Where “and” joins values, the source holds several entries; their conditions need not be identical. Equal entries are not always repeated. Records with an inconclusive call do not appear. Calls of active or inactive are those of the source. Unless noted, calls come from the whole dose curve; as a rule, active = well fitted curve in the direction sought with a large enough effect; inconclusive = small, poorly fitted or top-dose-only effect, or another doubt; inactive = no such curve, though single readings can be large; an effect the other way counts as inactive or inconclusive.

What was measured:
[1] = target: Voltage-gated inwardly rectifying potassium channel KCNH2 (Homo sapiens) (UniProt Q12809); test: qHTS Assay for Small Molecule Inhibitors of the Human hERG Channel Activity (AID 588834);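 note: top concentration of the series differs between compounds; % is set by controls: 0 for no effect and ±100 for the full control effect; lower thallium flux fluorescence means stronger hERG block; nearly all actives have a fitted effect of over 50% in size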
Voltage-gated inwardly rectifying potassium channel KCNH2 (Homo sapiens), sequence (Q12809 whole entry, looked up): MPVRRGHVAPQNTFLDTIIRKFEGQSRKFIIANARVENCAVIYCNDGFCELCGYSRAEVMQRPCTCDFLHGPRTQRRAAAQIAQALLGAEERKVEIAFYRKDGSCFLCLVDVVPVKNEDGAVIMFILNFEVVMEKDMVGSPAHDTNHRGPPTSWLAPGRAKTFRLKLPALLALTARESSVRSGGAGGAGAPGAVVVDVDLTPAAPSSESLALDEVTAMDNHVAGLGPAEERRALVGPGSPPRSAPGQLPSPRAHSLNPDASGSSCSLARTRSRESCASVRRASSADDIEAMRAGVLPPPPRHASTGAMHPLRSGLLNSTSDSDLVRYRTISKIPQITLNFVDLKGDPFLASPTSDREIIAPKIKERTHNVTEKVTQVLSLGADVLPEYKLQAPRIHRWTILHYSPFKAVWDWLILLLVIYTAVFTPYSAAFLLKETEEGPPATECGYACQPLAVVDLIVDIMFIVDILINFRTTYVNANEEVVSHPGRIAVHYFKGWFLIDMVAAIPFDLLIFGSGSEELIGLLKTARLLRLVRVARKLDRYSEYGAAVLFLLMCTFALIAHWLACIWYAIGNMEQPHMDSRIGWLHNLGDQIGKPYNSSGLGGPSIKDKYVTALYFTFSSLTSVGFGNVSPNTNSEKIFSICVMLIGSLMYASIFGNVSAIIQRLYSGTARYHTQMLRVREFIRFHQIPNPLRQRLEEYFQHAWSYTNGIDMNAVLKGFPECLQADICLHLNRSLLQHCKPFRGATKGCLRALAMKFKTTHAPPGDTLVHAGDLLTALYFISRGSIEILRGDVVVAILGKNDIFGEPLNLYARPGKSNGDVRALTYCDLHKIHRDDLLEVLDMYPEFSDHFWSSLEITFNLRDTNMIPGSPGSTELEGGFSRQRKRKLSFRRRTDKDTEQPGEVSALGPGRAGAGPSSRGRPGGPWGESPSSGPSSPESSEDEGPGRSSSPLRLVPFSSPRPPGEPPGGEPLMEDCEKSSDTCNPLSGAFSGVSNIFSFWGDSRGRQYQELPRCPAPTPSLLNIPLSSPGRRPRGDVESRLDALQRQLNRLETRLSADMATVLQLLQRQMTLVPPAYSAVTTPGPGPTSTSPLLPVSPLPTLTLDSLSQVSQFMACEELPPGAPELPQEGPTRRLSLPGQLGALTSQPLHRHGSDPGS
Method in brief: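 Thallium-flux (FluxOR) read-out on FDSS: fluorescence read 10 s before and 2 min after stimulation buffer. hERG-BacMam-transduced U2OS cells, compound exposure about 10 min. AC50 by standard Hill equation.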

[2] = target: Glutaminase kidney isoform, mitochondrial (Homo sapiens) (UniProt O94925); test: qHTS for Inhibitors of Glutaminase (GLS): LOPAC Validation (AID 624146); conditions: glutaminase enzyme activity inhibition; note: potency is the fitted concentration of half-maximal effect; nearly all actives have a fitted effect of over 60% in size
Glutaminase kidney isoform, mitochondrial (Homo sapiens), sequence (O94925 whole entry, looked up, canonical isoform): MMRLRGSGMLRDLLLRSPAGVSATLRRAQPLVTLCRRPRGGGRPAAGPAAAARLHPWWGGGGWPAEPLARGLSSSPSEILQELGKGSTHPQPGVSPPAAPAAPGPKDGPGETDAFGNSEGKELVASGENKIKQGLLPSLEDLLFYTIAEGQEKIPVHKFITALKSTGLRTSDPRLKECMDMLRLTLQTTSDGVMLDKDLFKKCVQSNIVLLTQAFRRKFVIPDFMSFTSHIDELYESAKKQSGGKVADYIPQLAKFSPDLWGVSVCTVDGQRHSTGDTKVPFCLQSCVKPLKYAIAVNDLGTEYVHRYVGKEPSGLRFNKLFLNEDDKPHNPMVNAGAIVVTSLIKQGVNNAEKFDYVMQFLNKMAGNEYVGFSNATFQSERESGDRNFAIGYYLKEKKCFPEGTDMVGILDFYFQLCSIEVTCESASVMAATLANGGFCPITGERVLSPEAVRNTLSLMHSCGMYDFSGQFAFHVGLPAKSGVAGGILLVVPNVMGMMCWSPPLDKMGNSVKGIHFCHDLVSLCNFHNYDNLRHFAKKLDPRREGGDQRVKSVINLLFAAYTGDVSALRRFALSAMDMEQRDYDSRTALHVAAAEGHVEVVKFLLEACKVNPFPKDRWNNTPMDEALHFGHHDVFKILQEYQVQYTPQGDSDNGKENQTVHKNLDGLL
Method in brief: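 hKGA in 45 mM KH2PO4 (pH 8.2), 0.02% Tween-20 with compound, then 1mM L-Glutamine (stock as added) plus glutamate oxidase/HRP/Amplex red coupling mix. Fluorescence read initially and after 30 min at RT; signal change reflects glutamate formation.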

[3] = qHTS of Trypanosoma Brucei Inhibitors: LOPAC Validation (AID 624147); note: 0% is about no effect
Method in brief: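 Readout: single end-point luminescence (Kinase-Glo Plus, 10 min). Reaction conditions were TbPYK/substrate plus 130 uM ADP, 45 min at RT, pH 7.2 TEA buffer. No-enzyme wells served as controls, and data were normalized before concentration-response fitting.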

[4] = target: Glucagon-like peptide 1 receptor (Homo sapiens) (UniProt P43220); test: qHTS of GLP-1 Receptor Agonists: LOPAC Validation (AID 624148);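 note: luminescence from a luciferase reporter switched on by cAMP; 0% is about no effect; higher luminescence signal means agonism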
Glucagon-like peptide 1 receptor (Homo sapiens), sequence (P43220 whole entry, looked up): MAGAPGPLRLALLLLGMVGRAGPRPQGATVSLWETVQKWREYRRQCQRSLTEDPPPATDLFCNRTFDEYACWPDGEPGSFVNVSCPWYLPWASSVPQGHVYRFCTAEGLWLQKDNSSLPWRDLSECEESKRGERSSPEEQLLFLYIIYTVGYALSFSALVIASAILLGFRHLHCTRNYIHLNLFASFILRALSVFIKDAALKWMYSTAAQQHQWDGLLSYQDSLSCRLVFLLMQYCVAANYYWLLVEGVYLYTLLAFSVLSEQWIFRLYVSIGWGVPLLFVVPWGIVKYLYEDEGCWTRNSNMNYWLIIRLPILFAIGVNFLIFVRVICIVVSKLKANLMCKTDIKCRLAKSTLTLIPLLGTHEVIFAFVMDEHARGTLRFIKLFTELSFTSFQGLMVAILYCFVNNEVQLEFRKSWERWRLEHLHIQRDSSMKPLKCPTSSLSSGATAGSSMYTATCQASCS
Method in brief: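 Agonism scored as increased luciferase luminescence driven by cAMP in HEK293 clones carrying GLP-1R. Cells settled 12 hours, received compound for 4-6 hr at 37 deg C, 5% CO2, and were read after 12 min detection reagent at RT.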

[5] = qHTS of Nrf2 Activators: LOPAC Validation (AID 624149); note: 0% is about no effect
Method in brief: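 Following overnight seeding in 5% FBS OPTI-MEM, AREc32_Fluc cells receive compounds for a 24 hr incubation at 37 deg C with 5% CO2. Steady-Glo is added, and after 30 min at RT luminescence is recorded.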

[6] = HTS Assay for Allosteric Antagonists of the Human D2 Dopamine Receptor: Hit Validation in HTRF (AID 624455);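 note: stable D1 dopamine receptor cell line scored for blocking the D1 response; % is set by controls: 0 for no effect and ±100 for the full control effect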
Method in brief: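 Validation of hits used D1 receptor stably expressed in cells with HTRF detection of response inhibition; origin screen measured calcium flux following EC80 dopamine in a force-coupled, inducible Hek293 Trex D2 cell line.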

[7] = qHTS assay for small molecule agonists of the antioxidant response element (ARE) signaling pathway (AID 651741; active = well fitted activation curve with a large enough effect in the signal ratio; the % refers to the signal ratio; note: potency is the fitted concentration of half-maximal effect)
Method in brief: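 Agonist activity is measured as ARE-driven beta-lactamase expression in a stable HepG2 reporter line, using 16 h compound treatment at 37 C and a FRET substrate fluorescence readout after 2 h.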

[8] = qHTS assay for small molecule activators of the p53 signaling pathway (AID 651743; active = well fitted activation curve with a large enough effect in the signal ratio, not every such curve was filed as active; the % refers to the signal ratio; note: % of control where 0% means no effect); conditions: HCT-116 p53RE-bla, beta-lactamase FRET ratio, 16 h; activation: stronger effect = higher value
Method in brief: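 A beta-lactamase reporter under p53 response element control, stably carried by HCT-116 cells, reported pathway activation. Test compounds were applied for 16 hours at 37 C, and fluorescence was measured 2 hours after adding the B/G FRET substrate.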

[9] = qHTS assay for small molecule activators of the nuclear factor-kappa B (NF-kB) signaling pathway (AID 651749; active = well fitted activation curve with a large enough effect in the signal ratio; the % refers to the signal ratio; note: % of control where 0% means no effect); conditions: NF-kB-bla ME-180 cells, beta-lactamase FRET ratio, 16 h; stronger effect = higher value
Method in brief: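 FRET-based beta-lactamase detection in ME-180 cells reports NF-kB response-element-driven transcription following overnight (16 hr) compound treatment.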

[10] = qHTS assay for small molecule disruptors of the mitochondrial membrane potential - 1 hr assay (AID 651754; calls by dose curve; note: potency is the fitted concentration of half-maximal effect; nearly all actives have a fitted effect of over 35% in size)
Method in brief: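 In this qHTS format, a 1 hr compound treatment of HepG2 cells precedes Mito-MPS staining, and membrane potential is judged from aggregate (red) against monomer (green) fluorescence intensity.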

[11] = qHTS assay for small molecule disruptors of the mitochondrial membrane potential - 5 hr assay (AID 651755; calls by dose curve; note: potency is the fitted concentration of half-maximal effect; nearly all actives have a fitted effect of over 40% in size)
Method in brief: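 Membrane-potential dye readout: red aggregate (540 ex/590 em) versus green monomer (490 ex/535 em) fluorescence after 30 min dye loading, following 5 hr compound exposure at 37C of overnight-plated HepG2 cells.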

[12] = qHTS assay for environmental chemicals that activate the Aryl hydrocarbon Receptor (AhR) signaling pathway (AID 651777); conditions: 1A2-DRE human hepatoma cells, luciferase, 24 h; activation: stronger effect = higher value; note: potency is the fitted concentration of half-maximal effect; nearly all actives have a fitted effect of over 15% in size
Method in brief: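 Reporter gene assay: hepatoma cells with DRE/CYP1A2-luciferase, 24 hr compound incubation at 37 C, 5% CO2, luminescence after One-Glo (30 min, RT).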

[13] = target: Peroxisome proliferator-activated receptor alpha (Homo sapiens) (UniProt Q07869); test: qHTS assay for small molecule agonists of the peroxisome proliferator-activated receptor alpha (PPARalpha) signaling pathway (AID 651778); conditions: PathHunter PPARalpha complementation, chemiluminescence, 6 h; stronger effect = higher value; note: % of control where 0% means no effect
Peroxisome proliferator-activated receptor alpha (Homo sapiens), sequence (Q07869 whole entry, looked up): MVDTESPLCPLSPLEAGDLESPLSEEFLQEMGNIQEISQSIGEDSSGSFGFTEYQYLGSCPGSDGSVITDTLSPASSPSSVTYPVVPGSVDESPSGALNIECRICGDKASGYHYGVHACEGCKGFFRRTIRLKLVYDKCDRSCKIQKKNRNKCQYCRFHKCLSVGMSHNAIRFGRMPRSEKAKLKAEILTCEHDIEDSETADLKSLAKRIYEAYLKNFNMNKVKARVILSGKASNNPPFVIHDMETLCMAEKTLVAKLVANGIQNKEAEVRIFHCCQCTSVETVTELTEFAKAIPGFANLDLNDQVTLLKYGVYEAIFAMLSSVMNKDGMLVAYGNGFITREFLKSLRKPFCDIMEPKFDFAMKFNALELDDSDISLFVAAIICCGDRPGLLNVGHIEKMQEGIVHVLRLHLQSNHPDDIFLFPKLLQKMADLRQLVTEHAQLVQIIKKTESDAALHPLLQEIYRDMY
Method in brief: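 Chemiluminescence from complemented enzyme reported PPARalpha activation in cells after 6 hr of compound treatment at 37 C. The detection reagent was incubated for 60 min at room temperature, and compounds were scored as agonists.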

[14] = target: Nuclear receptor ROR-gamma (Homo sapiens) (UniProt P51449); test: qHTS assay for small molecule antagonists of the retinoid-related orphan receptor gamma (ROR-gamma) signaling pathway (AID 651802);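 note: CHO cells with doxycycline-induced ROR-gamma expression; luciferase reporter luminescence driven by ROR response element; % is set by controls: 0 for no effect and ±100 for the full control effect; nearly all actives have a fitted effect of over 60% in size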
Nuclear receptor ROR-gamma (Homo sapiens), sequence (P51449 whole entry, looked up): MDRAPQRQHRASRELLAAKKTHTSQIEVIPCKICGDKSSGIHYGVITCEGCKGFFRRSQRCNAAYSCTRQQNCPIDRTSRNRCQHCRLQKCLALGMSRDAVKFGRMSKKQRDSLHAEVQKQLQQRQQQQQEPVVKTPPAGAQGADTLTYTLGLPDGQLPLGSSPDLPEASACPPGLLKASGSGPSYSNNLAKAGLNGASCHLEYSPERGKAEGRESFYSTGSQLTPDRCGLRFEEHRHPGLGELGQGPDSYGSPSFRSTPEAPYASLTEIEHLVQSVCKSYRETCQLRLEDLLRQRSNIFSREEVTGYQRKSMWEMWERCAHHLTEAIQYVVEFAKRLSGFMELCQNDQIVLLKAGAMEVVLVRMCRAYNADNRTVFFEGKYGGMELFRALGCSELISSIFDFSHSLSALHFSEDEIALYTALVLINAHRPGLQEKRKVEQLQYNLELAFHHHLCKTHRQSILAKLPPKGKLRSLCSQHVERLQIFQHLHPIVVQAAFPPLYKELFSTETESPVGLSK
Method in brief: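 Doxycycline-induced reporter activity in engineered CHO cells (TET-inducible ROR, RORE-LUC) was measured by luminescence after 16hr compound exposure at 37C.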

[15] = target: Luciferin 4-monooxygenase (Photinus pyralis) (UniProt P08659); test: Biochemical firefly luciferase enzyme assay for NPC (AID 624030); note: nearly all actives have a fitted effect of over 70% in size; note: potency is the fitted concentration of half-maximal effect
Luciferin 4-monooxygenase (Photinus pyralis), sequence (P08659 whole entry, looked up): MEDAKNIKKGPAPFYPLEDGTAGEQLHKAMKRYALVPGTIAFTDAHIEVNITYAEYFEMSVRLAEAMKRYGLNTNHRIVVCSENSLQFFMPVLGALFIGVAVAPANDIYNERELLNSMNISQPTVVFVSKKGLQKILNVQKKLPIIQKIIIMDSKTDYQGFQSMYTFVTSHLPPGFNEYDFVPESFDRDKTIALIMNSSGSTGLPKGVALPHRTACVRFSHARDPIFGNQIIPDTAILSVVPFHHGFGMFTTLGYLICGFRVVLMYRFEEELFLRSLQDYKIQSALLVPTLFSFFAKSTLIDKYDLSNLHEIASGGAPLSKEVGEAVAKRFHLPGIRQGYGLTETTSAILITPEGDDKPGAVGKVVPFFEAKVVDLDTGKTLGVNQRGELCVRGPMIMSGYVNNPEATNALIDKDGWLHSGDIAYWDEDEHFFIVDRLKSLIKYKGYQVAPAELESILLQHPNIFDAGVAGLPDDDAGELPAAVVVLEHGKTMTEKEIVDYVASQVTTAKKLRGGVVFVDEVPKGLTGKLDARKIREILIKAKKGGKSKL
Method in brief: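 Direct inhibition of firefly luciferase enzyme (10 nM final, 50 mM Tris Acetate) assessed by luminescence within 5 minutes. Percent activity scaled between DMSO and PTC124 positive control, with concentration-effect curves classified by fit quality and response.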

[16] = S16 Schwann cell viability assay (CellTiter-Glo assay) (AID 624031);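 note: native untransfected S16 rat Schwann cells; cellular ATP luminescence as a viability measure; plate controls were DMSO-treated cells for no effect and cell-free wells for full effect; nearly all actives have a fitted effect of over 70% in size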
Method in brief: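 Parental S16 cells, 24 h compound, 37 °C. ATP-luminescence viability; DMSO = 0% activity, empty wells as reference; curves classified by fit quality and efficacy.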

[17] = S16 Schwann cell PMP22 intronic element firefly luciferase assay (AID 624032);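 note: plate controls were DMSO for no effect and PTC124 positive control mean for full effect; nearly all actives have a fitted effect of over 30% in size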
Method in brief: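 Luciferase reporter of PMP22 intronic-element expression in stably transfected S16 rat Schwann cells, read by ONE-Glo luminescence after 24 h compound exposure at 37 C. Activity scaled between DMSO (0%) and positive-control PTC124; concentration-effect curves quality-classified.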

[18] = S16 Schwann cell PMP22 intronic element beta-lactamase assay (AID 624044; calls by dose curve;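 note: 0% = DMSO and -100% = potassium clavulanate positive control; nearly all actives have a fitted effect of over 15% in size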); conditions: S16 rat Schwann cells, PMP22 element beta-lactamase FRET, 24 h; ratio activity, negative = inhibition: at 38.3 µM (top of the series) unless noted
Method in brief: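 Beta-lactamase reporter under a PMP22 intronic regulatory element in stable S16 rat Schwann cells; 24 h compound exposure. 460 nm blue signal normalized between DMSO (0%) and potassium clavulanate, with 535 nm FRET tracking viability; curves classed by r2 and response.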

Oc1ccc(/C=C/c2cc(O)cc(O)c2)cc1
inactive: Potency [1] | outcome [3] | outcome [4] | outcome [5] | outcome [6] | activation [8] 5.17% and 7.3% | activation [9] 5.67% | max response [13] -3.92% and -4.52% | Potency [14]
active: Potency [2] 5.01 µM | Potency [7] 19.3 µM and 37.6 µM | Potency [10] 1.88 µM | Potency [11] 5.31 µM | Potency [12] 25.1 µM

CCCCCCCCCCCCOCCCN
inactive: Potency [15] | Potency [16] | Potency [17] | ratio activity, negative = inhibition [18] 0.509%

O=C(O)CC/C=C\CC[C@@H]1[C@@H](N2CCCCC2)[C@@H](O)C[C@@H]1OCc1ccc(-c2ccccc2)cc1
inactive: Potency [15] | Potency [16] | Potency [17] | ratio activity, negative = inhibition [18] -1.41%

Nc1ccc(N=Nc2ccccc2)c(N)n1
active: Potency [15] 10.2 µM | Potency [7] 19.3 µM and 37.6 µM | Potency [10] 18.8 µM | Potency [11] 16.8 µM | Potency [12] 39.8 µM and 44.7 µM
inactive: Potency [17] | ratio activity, negative = inhibition [18] 0.697% | activation [8] 2.09% and 13.7% | activation [9] -0.825% | max response [13] -8.45% and -6.87% | Potency [14]

O=C(NNCS(=O)(=O)O)c1ccncc1
active: ratio activity, negative = inhibition [18] -19.9%
inactive: Potency [15] | Potency [16] | Potency [17]

CC(/C=C/C=C(\C)C(=O)O[C@@H]1O[C@H](CO[C@@H]2O[C@H](CO)[C@@H](O)[C@H](O)[C@H]2O)[C@@H](O)[C@H](O)[C@H]1O)=C\C=C\C=C(C)\C=C\C=C(/C)C(=O)O[C@@H]1O[C@H](CO[C@@H]2O[C@H](CO)[C@@H](O)[C@H](O)[C@H]2O)[C@@H](O)[C@H](O)[C@H]1O
inactive: Potency [15] | Potency [16] | Potency [17] | ratio activity, negative = inhibition [18] 3.54%

CCC(C(=O)NC(N)=O)c1ccccc1 (stereo not given)
inactive: Potency [15] | Potency [16] | Potency [17] | ratio activity, negative = inhibition [18] 8.54%
